# From PubChem BioAssay (Tox21)
# Unmarked numbers belong to inactive results. Active and inactive are the calls of the source. The call rests on the fitted dose curve.
# Test: G protein-coupled receptor (GPCR) small molecule agonists, calcium flux assay: HEK293 wild type cell line counter screen (AID 1920065)
# Details: HEK293 WT calcium flux, fluorescence, agonist mode; series mostly up to 57.6 µM; activation: at the top concentration
# Description: U.S. Tox21 Program National Center for Advancing Translational Sciences [NCATS] Division of Preclinical Innovation [DPI] U.S. Environmental Protection Agency [EPA] National Institutes of Environmental Health Sciences [NIEHS] National Toxicology Program [NTP] U.S. Food and Drug Administration [FDA] Assay overview: The increased intracellular calcium release that occurred upon G protein-coupled receptor (GPCR) activation led to the frequent use of calcium flux assays to detect GPCR activation. For the purpose of studying and screening compounds that may activate GPCR, receptor-overexpressing models were typically generated using Hek293 wild-type (WT) cells. In order to eliminate the compounds that may have induced calcium release for non-specific activation, a counter-assay utilizing calcium flux on Hek293 WT cells was performed. The data were formulated in order to serve as a control for any calcium flux detection utilizing Hek293 cells with either GPCR overexpression or gene modification. The procurement of Hek293 WT cells from ATCC. Fluorescence intensity can be utilized to determine the activation of the compound in a calcium flux assay. As a counter control, this cell line was utilized to screen the Tox21 10K compound library.
# Assay Protocol Summary: Hek293 cells were dispensed at 1500cells/4uL/well in 1536-well black wall/clear bottom plates using a multidrop dispenser. After the assay plates were incubated at a 37 C/5% CO2 incubator for 18 hours, 4 uL of Calcium Dye Solution was added to each well. The plates were incubated at 37 C for 1 hour. For agonist mode, 23 nL of compounds dissolved in DMSO, positive control (ATP) or DMSO only was transferred to the assay plate by a pin tool station. The fluorescence intensity in the plates was measured using FDSS 7000EX kinetic plate reader with a filter set of Ex/Em=480/540 for 3 min at 1 sec intervals. Each test compound was measured at 15 concentrations and in triplicates.
# On the % scale 0 is the no-effect control and ±100 the full control effect.
SMILES,activation,Potency
COc1ccccc1N=Nc1c(S(=O)(=O)O)cc2cc(S(=O)(=O)O)cc(NC(C)=O)c2c1O,-2.62%,
CCC(CC)C(C)CCOC(C)=O (stereo not given),0.951%,
CCC(C)(O)CCC=C(C)C (stereo not given),0.674%,
C=C(CC)C(=O)c1ccc(OCC(=O)O)c(Cl)c1Cl,,inactive
Cc1ccc2n[nH]nc2c1,0.785%,
CCOC(=O)c1ccccc1C,0.247%,
CC(=O)Oc1ccccc1C(=O)Nc1ncc([N+](=O)[O-])s1,3.11%,
CC(C)(C)C1CCCCC1O (stereo not given),-0.139%,
O=C(c1ccccc1O)c1ccccc1O,-5.14%,
NS(=O)(=O)c1cc2c(cc1Cl)NC(C1CC3C=CC1C3)NS2(=O)=O (stereo not given),-0.347% [at 26.5 µM],
CCCCCCCCCCCC(=O)OC[C@@H](O)[C@H]1OC[C@H](OCCO)[C@H]1OCCO,2%,
COc1cc(C(=O)N2CCCCCCC2)cc(OC)c1OC,-0.247% [at 26.5 µM],
CCCCCC/C=C/C(=O)OC,0.238%,
C/C=C(\C)C(=O)OCc1ccccc1,0.911%,
CC(C)COC(=O)c1ccc(N)cc1,-1.26% [at 26.5 µM],
C/C(=C1\CCOC(=O)S1)N(C=O)Cc1cnc(C)nc1N,0.473% [at 26.5 µM],
Nc1ccc2cc3ccccc3cc2c1,,inactive
O=S(=O)(O)c1cccc2c(S(=O)(=O)O)cccc12,0.57%,
O=C1CCCCC1,,inactive
CCC(C)S (stereo not given),0.0986% [at 2.04 µM],

SMILES,activation,Potency
OCCN1CCN(CCCN2c3ccccc3C=Cc3ccccc32)CC1,6.42% [at 26.5 µM],
OCC(O)CN1CCN(c2ccccc2)CC1 (stereo not given),-0.392% [at 26.5 µM],
C[N+](C)(CCOc1ccccc1)Cc1cccs1,1.65% [at 26.5 µM],
O=C(c1ccccc1)c1ccccc1O,,inactive
OCc1c2ccccc2cc2ccccc12,-0.981%,
NCc1ccccc1Sc1ccccc1CO,-0.0513% [at 26.5 µM],
C[C@@H]1CC(=O)NN=C1c1ccc(NN=C(C#N)C#N)cc1,,inactive
C[Si](C)=O,0.129% [at 5.23 µM],
O=C(O)c1ccc(C(=O)O)c(C(=O)O)c1,,inactive
CC(=O)OC/C=C(\C)CC/C=C(\C)CCC=C(C)C,,inactive
CC(C)(O)C#CC(C)(C)O,0.773%,
Cc1ccc(C(C)NC(=O)[C@@H](NC(=O)OC(C)C)C(C)C)cc1 (stereo not given in full),-1.54%,
CC(=O)OCCC1CCCCC1,-0.319%,
CCN(Cc1cccc(S(=O)(=O)O)c1)c1ccccc1,-0.3%,
Clc1ccc(C(c2ccccc2Cl)C(Cl)Cl)cc1 (stereo not given),,inactive
CCOc1ccc2c(c1)C(C)=CC(C)(C)N2,-0.742%,
Nc1nc(N)nc(-c2ccccc2)n1,,inactive
Clc1nc2ccccc2s1,-0.824%,
CC1(C)Oc2ccc(C#N)cc2[C@@H](N2CCCC2=O)[C@@H]1O,0.215% [at 26.5 µM],
CCCOC(=O)C(C)O (stereo not given),-0.462%,
